Inconclusive results are not listed. Calls of active or inactive are those of the source. Unless noted, the call rests on the fitted dose curve; in most records, active means well fitted curve in the direction sought with a large enough effect in the repeat runs; inconclusive means weak or mixed curves; inactive means no such curve, though single readings can be large; an effect the other way counts as inactive or inconclusive.
Columns and labels:
[1] = qHTS assay to identify aromatase inhibitors - cell viability counter screen (AID 743084);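 further: cells stimulated with testosterone during compound exposure; nearly all actives have a fitted effect of over 55% in size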; further: potency means the concentration at half of the fitted maximal effect
[2] = biological target: Aryl hydrocarbon receptor (Homo sapiens) (UniProt P35869); test: qHTS assay to identify small molecule that activate the aryl hydrocarbon receptor (AhR) signaling pathway (AID 743085); further: nearly all actives have a fitted effect of over 15% in size; further: potency means the concentration at half of the fitted maximal effect;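 on activation: HG2L7.5c1 human HepG2 liver cells with stably integrated DRE-driven firefly reporter; series mostly up to about 70 µM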
Method in brief: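 Cell line HG2L7.5c1 (human hepatoma, 20× DRE-luc). Plated, 5 h 37C, compound/DMSO added, 24 h 37C. CellTiter-Fluor 30 min 37C → fluorescence; then ONE-Glo 30 min RT → luminescence.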

[3] = qHTS assay to identify small molecule that activate the aryl hydrocarbon receptor (AhR) signaling pathway - cell viability counter screen (AID 743086);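 further: HepG2 liver cells carrying the AhR DRE luciferase reporter; series mostly up to about 70 µM; nearly all actives have a fitted effect of over 45% in size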
Method in brief: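 Cytotoxicity counter screen: CellTiter-Fluor signal (30 min, 37 C) in 4000 HepG2 cells/well carrying the DRE-luciferase reporter, following 24 h compound exposure at 37 C.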

[4] = qHTS assay to identify small molecule antagonists of the peroxisome proliferator-activated receptor gamma (PPARg) signaling pathway - cell viability counter screen (AID 743194); conditions: Potency: co-treated with 50 nM rosiglitazone; further: nearly all actives have a fitted effect of over 55% in size; further: potency means the concentration at half of the fitted maximal effect
Method in brief: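 Viability was measured as CellTiter-Glo luminescence in GeneBLAzer PPARg UAS-bla HEK293H cells. These cells had been exposed 17 h at 37 C to compounds together with rosiglitazone at 50 nM final, with the beta-lactamase readout taken in the same wells.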

[5] = qHTS assay for small molecule agonists of the antioxidant response element (ARE) signaling pathway (AID 743202; active means well fitted activation curve with a large enough effect in the signal ratio in the repeat runs, not every such curve was filed as active; the % refers to the signal ratio; further: potency means the concentration at half of the fitted maximal effect)
Method in brief: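 Quantitative high-throughput format in HepG2 cells bearing an integrated ARE-beta-lactamase reporter. Compound exposure lasted 16 h at 37 C, and fluorescence was read 2 h after adding LiveBLAzer B/G substrate at room temperature.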

[6] = qHTS assay for small molecule agonists of the antioxidant response element (ARE) signaling pathway - cell viability counter screen (AID 743203; calls by dose curve; further: nearly all actives have a fitted effect of over 55% in size)
Method in brief: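 CellSensor ARE-bla HepG2 cells, 2,000 per well, rested 5 hrs at 37C/5% CO2, then exposed to compound in DMSO for 16 hrs; viability read as CellTiter-Glo luminescence after 30 min at room temperature, in the reporter wells.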

[7] = qHTS assay for small molecule activators of the heat shock response signaling pathway - cell viability counter screen (AID 743209); further: nearly all actives have a fitted effect of over 50% in size; further: potency means the concentration at half of the fitted maximal effect
Method in brief: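 CellSensor HSE-bla HeLa cells, plated overnight at 37 C/5% CO2, were exposed to compounds in DMSO for 5 h at 37 C. Viability was then read in the same wells by CellTiter-Glo luminescence after 30 min at room temperature.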

[8] = qHTS assay for small molecule activators of the heat shock response signaling pathway (AID 743210; active means well fitted activation curve with a large enough effect in the signal ratio in the repeat runs, with a control signal flat, not every such curve was filed as active; the % refers to the signal ratio;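 further: HeLa cells with beta-lactamase reporter driven by heat shock elements; series mostly up to about 63 µM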)
Method in brief: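 HeLa HSE-bla cells, overnight plating; cpd in DMSO 5 h, 37 C; LiveBLAzer B/G FRET substrate 2.5 h RT; fluorescence intensity read.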

[9] = biological target: Peroxisome proliferator-activated receptor gamma (Homo sapiens) (UniProt P37231); test: qHTS assay to identify small molecule antagonists of the peroxisome proliferator-activated receptor gamma (PPARg) signaling pathway (AID 743191; calls by dose curve; further: nearly all actives have a fitted effect of over 30% in size; further: potency means the concentration at half of the fitted maximal effect)
Method in brief: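 Beta-lactamase reporter under UAS control in HEK293H PPARg-bla cells; compound treatment 17 h at 37C. Read-out: fluorescence intensity after 1 h room-temperature incubation with LiveBLAzer B/G FRET substrate.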

[10] = biological target: Peroxisome proliferator-activated receptor gamma (Homo sapiens) (UniProt P37231); test: qHTS assay to identify small molecule agonists of the peroxisome proliferator-activated receptor gamma (PPARg) signaling pathway (AID 743094; active means well fitted activation curve with a large enough effect in the signal ratio in the repeat runs, not every such curve was filed as active; the % refers to the signal ratio)
Method in brief: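 GeneBLAzer PPARg UAS-bla HEK293H cells carrying a stably integrated beta-lactamase reporter were pre-incubated 5 h at 37C, then exposed to compounds in DMSO for 17 h at 37C; LiveBLAzer B/G FRET substrate was added for 1 h at room temperature and fluorescence read.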

Measured: Potency

Aryl hydrocarbon receptor (Homo sapiens), sequence (P35869 whole entry, looked up): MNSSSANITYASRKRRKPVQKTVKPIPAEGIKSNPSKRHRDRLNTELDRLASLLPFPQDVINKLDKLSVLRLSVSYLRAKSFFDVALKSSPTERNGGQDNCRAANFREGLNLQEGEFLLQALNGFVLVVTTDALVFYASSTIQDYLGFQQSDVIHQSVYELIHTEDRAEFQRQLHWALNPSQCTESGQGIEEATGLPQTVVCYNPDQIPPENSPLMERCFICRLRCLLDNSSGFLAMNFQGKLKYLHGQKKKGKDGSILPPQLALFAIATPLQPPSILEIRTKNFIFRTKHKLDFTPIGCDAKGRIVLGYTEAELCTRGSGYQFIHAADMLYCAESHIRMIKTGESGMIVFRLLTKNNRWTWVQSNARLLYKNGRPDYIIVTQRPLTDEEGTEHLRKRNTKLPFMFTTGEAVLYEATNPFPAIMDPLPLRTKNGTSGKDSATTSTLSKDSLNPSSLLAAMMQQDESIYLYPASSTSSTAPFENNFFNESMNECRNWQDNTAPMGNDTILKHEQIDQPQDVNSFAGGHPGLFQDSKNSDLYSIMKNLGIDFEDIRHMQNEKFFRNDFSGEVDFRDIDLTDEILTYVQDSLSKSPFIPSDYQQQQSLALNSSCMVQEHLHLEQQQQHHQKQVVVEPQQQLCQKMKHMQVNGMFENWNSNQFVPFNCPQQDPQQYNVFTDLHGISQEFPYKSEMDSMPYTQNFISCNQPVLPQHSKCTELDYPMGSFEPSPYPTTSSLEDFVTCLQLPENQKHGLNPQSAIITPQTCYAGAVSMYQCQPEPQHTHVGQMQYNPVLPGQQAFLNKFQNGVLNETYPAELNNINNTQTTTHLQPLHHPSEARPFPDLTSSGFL
Peroxisome proliferator-activated receptor gamma (Homo sapiens), sequence (P37231 whole entry, looked up): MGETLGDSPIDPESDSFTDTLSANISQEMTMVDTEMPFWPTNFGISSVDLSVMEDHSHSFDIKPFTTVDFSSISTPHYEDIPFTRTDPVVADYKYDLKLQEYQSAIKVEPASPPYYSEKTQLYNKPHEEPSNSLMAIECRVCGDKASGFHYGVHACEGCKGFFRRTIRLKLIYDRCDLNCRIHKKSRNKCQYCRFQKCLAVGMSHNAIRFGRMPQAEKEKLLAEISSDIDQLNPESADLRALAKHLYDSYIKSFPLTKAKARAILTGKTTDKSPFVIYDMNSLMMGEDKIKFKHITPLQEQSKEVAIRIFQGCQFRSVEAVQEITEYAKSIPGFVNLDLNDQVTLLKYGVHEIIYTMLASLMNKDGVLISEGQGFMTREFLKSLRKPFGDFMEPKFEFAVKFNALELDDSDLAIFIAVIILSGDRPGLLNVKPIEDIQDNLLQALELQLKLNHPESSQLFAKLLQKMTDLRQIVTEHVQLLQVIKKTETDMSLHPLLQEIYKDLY

COC(C)(C)C
not listed: [9] | [10]
inactive: all other assays above

Nc1cc2c3c(c1)C(c1ccccc1)=N[C@@H](NC(=O)c1cccnc1)C(=O)N3CC2
not listed: [9] | [10]
inactive: all other assays above

CCCCCCBr
not listed: [9] | [10]
inactive: all other assays above

COC(=O)C(C)Oc1ccc(Oc2ccc(Cl)cc2Cl)cc1 (stereo unspecified)
not listed: [10]
inactive: all other assays above

CC(C)COP(=O)(OCC(C)C)OCC(C)C
not listed: [4] | [9]
inactive: all other assays above

O=C(Nc1ccccc1)c1ccccc1I
active: [2] 48.6 µM | [5] 21.7 µM
not listed: [9] | [10]
inactive: all other assays above

CC1=C(C(=O)Nc2ccccc2)S(=O)(=O)CCO1
active: [1] 30.6 µM | [5] 1.93 µM
inactive: [2] | [3] | [6] | [7]

C=CCC1=C(C)[C@@H](OC(=O)[C@@H]2[C@@H](C=C(C)C)C2(C)C)CC1=O
active: [7] 49 µM
inactive: [1] | [2] | [3] | [6]

Cc1nnc2n1-c1sc(CCC(=O)N3CCOCC3)cc1C(c1ccccc1Cl)=NC2
not listed: [4] | [9]
inactive: all other assays above

CNC(=O)Oc1ccc(N(C)C)c(C)c1
not listed: [5] | [9] | [10]
inactive: all other assays above

C#C[C@]1(O)C=C[C@H]2[C@@H]3CCC4=CC(=O)CC[C@@H]4[C@H]3CC[C@@]21CC
not listed: [5] | [9] | [10]
inactive: all other assays above

COc1cc(OC)nc(NC(=O)NS(=O)(=O)c2ncccc2C(=O)N(C)C)n1
not listed: [4] | [9]
inactive: all other assays above

CN/C(=N\[N+](=O)[O-])NCC1CCOC1 (stereo unspecified)
not listed: [9] | [10]
inactive: all other assays above

Cc1nc(N)nc(N)n1
inactive: [1] | [2] | [3] | [6] | [7] | [8]

C#CCN1C(=O)COc2cc(F)c(N3C(=O)C4=C(CCCC4)C3=O)cc21
inactive: [1] | [2] | [3] | [10] | [4] | [8]

CC1(C)COP(Oc2ccccc2)OC1
inactive: [1] | [2] | [3] | [4] | [7] | [8]

O=NN1CCN(N=O)CC1
not listed: [9] | [10]
inactive: all other assays above

CC(C)NCC(O)c1ccc(N)c(C#N)c1 (stereo unspecified)
not listed: [4] | [9]
inactive: all other assays above

CC1CN1P(=O)(N1CC1C)N1CC1C (stereo unspecified)
inactive: [1] | [2] | [3] | [4] | [7] | [8]

O=C(O)C(Br)CBr (stereo unspecified)
active: [5] 27.8 µM
not listed: [6] | [9] | [10]
inactive: all other assays above

CCCSC(=O)N(CCC)CCC
not listed: [9] | [10]
inactive: all other assays above

N#CCBr
not listed: [9] | [10]
inactive: all other assays above

C[C@]12CC[C@H]3[C@@H](CC=C4C[C@@H](O)CC[C@@]43C)[C@@H]1CC[C@@H]2O
inactive: [1] | [2] | [3] | [4] | [5] | [6]

O=c1oc2ccccc2c(O)c1C1CCCc2ccccc21 (stereo unspecified)
active: [9] 30.9 µM
not listed: [5] | [10]
inactive: all other assays above

C1CCC(C2CCCCC2)CC1
inactive: [1] | [2] | [3] | [10] | [7] | [8]

CCS(=O)(=O)CCSP(=O)(OC)OC
active: [5] 8.63 µM
not listed: [4] | [9] | [10]
inactive: all other assays above

Cc1ncsc1CCCl
not listed: [4] | [8] | [9]
inactive: all other assays above

Nc1ccccc1Cl
not listed: [4] | [9]
inactive: all other assays above

NC(=O)O
not listed: [7] | [9] | [10]
inactive: all other assays above

CC(C)CC(N(C)C)C1(c2ccc(Cl)cc2)CCC1 (stereo unspecified)
not listed: [8] | [9] | [10]
inactive: all other assays above

C[C@H]1CCC[C@H](O)CCCCCc2cc(O)cc(O)c2C(=O)O1
active: [1] 43.6 µM
inactive: [2] | [3] | [7]

CC(CC(C#N)(c1ccccc1)c1ccccc1)N(C)C (stereo unspecified)
inactive: [1] | [2] | [4] | [6] | [7] | [8]

Nc1cnn(-c2ccccc2)c(=O)c1Cl
not listed: [2] | [9]
inactive: all other assays above

C(CCOCC1CO1)COCC1CO1 (stereo unspecified)
inactive: [1] | [2] | [3] | [7] | [8]

CC(Oc1ccc(Oc2ncc(C(F)(F)F)cc2Cl)cc1)C(=O)O (stereo unspecified)
inactive: [1] | [2] | [3] | [7] | [8]

O=C(CCCN1CCC(n2c(=O)[nH]c3ccccc32)CC1)c1ccc(F)cc1
not listed: [2] | [5] | [9]
inactive: all other assays above

BrCCCCCCBr
not listed: [2] | [5]
inactive: all other assays above

CC(C)(C)OC(=O)c1ncn2c1[C@@H]1CCCN1C(=O)c1c(Br)cccc1-2
not listed: [2] | [5]
inactive: all other assays above

CC1=NNC(=O)N(/N=C/c2cccnc2)C1
not listed: [2] | [9]
inactive: all other assays above

C[N+](C)=CCl
not listed: [2]
inactive: all other assays above

O=[N+]([O-])c1ccc2c3c(cccc13)CC2
inactive: [1] | [3] | [10] | [9] | [4] | [6]

CCCCOC(=O)c1ccccc1C(=O)O
not listed: [2]
inactive: all other assays above

CNC(=O)Oc1ccccc1C1OCCO1
inactive: [1] | [3] | [10] | [9] | [5] | [6]

O=C(Cc1ccccc1)OCc1ccccc1
not listed: [2] | [7]
inactive: all other assays above

CCOP(=S)(OCC)SCSP(=S)(OCC)OCC
inactive: [1] | [3] | [10] | [4] | [8]

COc1cc(OC)nc(Sc2cccc(Cl)c2C(=O)O)n1
inactive: [1] | [3] | [10] | [5] | [7] | [8]

O=C(Nc1ccccc1)N(Cc1ccc(Cl)cc1)C1CCCC1
active: [2] 54.5 µM | [4] 21.9 µM
inactive: [1] | [7] | [8]

COc1cc(C[C@@H](C)N)c(OC)cc1C
not listed: [2] | [5] | [9]
inactive: all other assays above

COc1cc(OC)nc(NC(=O)NS(=O)(=O)c2ncccc2OCC(F)(F)F)n1
not listed: [2] | [4] | [6]
inactive: all other assays above

CC(=O)CC(c1ccc(Cl)cc1)c1c(O)c2ccccc2oc1=O (stereo unspecified)
inactive: [1] | [2] | [3] | [6] | [8]

CCCCOP(=O)(O)OCCCC
not listed: [2] | [7] | [9]
inactive: all other assays above

Nc1cc(Cl)ccc1O
inactive: [1] | [3] | [6] | [7] | [8]
active: [2] 29.6 µM

COP(N)(=S)Oc1ccccc1C(=O)OC(C)C (stereo unspecified)
not listed: [2] | [6]
inactive: all other assays above

CCOC(=O)/C=C(C)/C=C/C[C@@H](C)CCCC(C)C
active: [7] 38.9 µM
inactive: [1] | [3] | [10]

CCC(C)n1c(=O)[nH]c(C)c(Br)c1=O (stereo unspecified)
not listed: [2]
inactive: all other assays above

N#CC(CCc1ccc(Cl)cc1)(Cn1cncn1)c1ccccc1 (stereo unspecified)
inactive: [1] | [2] | [5] | [6] | [7] | [8]

Cc1ncc2n1-c1ccc(Cl)cc1C(c1ccccc1F)=NC2
inactive: [1] | [3] | [9] | [4] | [7] | [8]

CCOC(=O)NC(=S)Nc1ccccc1NC(=S)NC(=O)OCC
not listed: [2] | [7]
inactive: all other assays above

CCOP(=S)(OCC)Oc1cc(-c2ccccc2)on1
inactive: [1] | [3] | [9] | [5] | [8]

CCN(CC)C(=O)[C@@H]1C=C2c3cccc4[nH]cc(c34)C[C@H]2N(C)C1
inactive: [1] | [3] | [10] | [4] | [6] | [8]

OC(c1ccc(F)cc1)(c1cncnc1)c1ccccc1Cl (stereo unspecified)
inactive: [1] | [3] | [10] | [4] | [6] | [8]

CCCSP(=O)(OCC)Oc1ccc(Br)cc1Cl (stereo unspecified)
inactive: [1] | [3] | [10] | [6] | [7] | [8]

CCN(CC)c1nc(C)cc(OP(=S)(OC)OC)n1
inactive: [1] | [3] | [10] | [4] | [7] | [8]

CN1CCC(O)(c2ccc(F)cc2)C(C(=O)c2ccc(F)cc2)C1 (stereo unspecified)
inactive: [1] | [3] | [10] | [4] | [6]

C=C(C)[C@@H]1CC=C(C=O)CC1
not listed: [2] | [5] | [9]
inactive: all other assays above

Cc1ccccc1CO[C@@H]1C[C@@]2(C(C)C)CC[C@]1(C)O2
not listed: [2] | [6] | [9]
inactive: all other assays above

c1cc[c]([Hg][c]2ccccc2)cc1
inactive: [1] | [3] | [10] | [7] | [8]
